Data: PubChem BioAssay (NCATS)
Results filed as inconclusive are left out. Calls of active or inactive are those of the source. The call rests on the fitted dose curve; in most records, active means well fitted cell-killing curve with a large enough effect; inconclusive means small, poorly fitted or top-dose-only effect; inactive means flat fitted curve, though single readings scatter.

Tests used:
[1] = Cell Viability - LYMP2-009 (AID 968); conditions: LYMP2-009 lymphoblastoid cell viability; series mostly up to 92.2 µM; further: nearly all actives have a fitted effect of over 55% in size
[2] = Cell Viability - LYMP2-011 (AID 969); conditions: LYMP2-011 lymphoblastoid cells viability; series mostly up to 92.2 µM; further: nearly all actives have a fitted effect of over 60% in size
Summary of the method: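 Human lymphoblastoid cells (2500/well) were plated in complete medium, preincubated 5 hr at 37 C, then exposed to compounds for 24 hr at 37 C. Intracellular ATP was read by CellTiter-Glo luminescence, and AC50 came from Hill-equation concentration-response fits.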

[3] = Cell Viability - LYMP2-013 (AID 970); conditions: LYMP2-013 lymphoblastoid cells viability; series mostly up to 92.2 µM; further: nearly all actives have a fitted effect of over 55% in size
Summary of the method: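 Human lymphoblastoid cells, 2500/well, were preincubated 5 hr at 37 C, then treated with compounds for 24 hr at 37 C in complete medium. Intracellular ATP was read by CellTiter-Glo luminescence; AC50 from Hill-equation fits of concentration-response data.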

[4] = Cell Viability - LYMP2-015 (AID 971); conditions: LYMP2-015 lymphoblastoid cell viability; series mostly up to 92.2 µM; further: nearly all actives have a fitted effect of over 55% in size
Summary of the method: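 Human lymphoblastoid cells (2500/well) in complete medium were preincubated 5 hr at 37 C, then compound-treated 24 hr at 37 C. Intracellular ATP was read by CellTiter-Glo luminescence after 30 min at room temperature; AC50 came from Hill-equation concentration-response fits.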

[5] = Cell Viability - LYMP2-017 (AID 972); conditions: LYMP2-017 lymphoblastoid cell viability; series mostly up to 92.2 µM; further: nearly all actives have a fitted effect of over 55% in size
Summary of the method: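 Human lymphoblastoid cells (2500/well) were seeded in complete medium, held 5 hr at 37 C, then exposed to compounds for 24 hr at 37 C. Intracellular ATP was read by CellTiter-Glo luminescence after 30 min at room temperature, with AC50 values from Hill-equation fits.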

[6] = Cell Viability - LYMP2-019 (AID 973); conditions: LYMP2-019 lymphoblastoid cell line viability; series mostly up to 92.2 µM; further: nearly all actives have a fitted effect of over 55% in size
Summary of the method: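 Human lymphoblastoid cells were seeded at 2500 cells/well, preincubated 5 hr at 37 C, then exposed to compounds for 24 hr at 37 C in complete medium. Intracellular ATP was measured by CellTiter-Glo luminescence; AC50 from Hill fits.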

[7] = Cell Viability - LYMP2-021 (AID 974); conditions: LYMP2-021 lymphoblastoid cells viability; series mostly up to 92.2 µM
Summary of the method: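 Human lymphoblastoid cells (2500/well) were preincubated 5 hr at 37 C, then exposed to compounds for 24 hr at 37 C in complete medium. Intracellular ATP was read by CellTiter-Glo luminescence; AC50 came from Hill-equation fits of concentration-response data.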

[8] = Cell Viability - LYMP2-023 (AID 975); conditions: LYMP2-023 lymphoblastoid cell viability; series mostly up to 92.2 µM
Summary of the method: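 Human lymphoblastoid cells (2500/well) were preincubated 5 hr at 37 C, then exposed to compounds for 24 hr at 37 C in complete medium. Cellular ATP was read by CellTiter-Glo luminescence, and AC50 came from Hill-equation fits.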

[9] = Cell Viability - LYMP2-025 (AID 976); conditions: LYMP2-025 lymphoblastoid cell viability; series mostly up to 92.2 µM
Summary of the method: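 Human lymphoblastoid LYMP2-025 cells (2500/well) were pre-incubated 5 hr at 37 C, then treated with compounds for 24 hr at 37 C in complete medium. Viability was read as intracellular ATP by CellTiter-Glo luminescence; AC50 from Hill fits.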

[10] = Cell Viability - LYMP2-002 (AID 977); conditions: LYMP2-002 lymphoblastoid cell viability, qHTS; series mostly up to 92.2 µM;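 further: compound exposure lasted 24 h at 37 °C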
Summary of the method: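 Cytotoxicity is scored as concentration-dependent loss of cellular ATP in a human lymphoblastoid line after 24 hr compound treatment at 37 C. AC50 is obtained by modelling concentration-response data with the Hill equation.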

[11] = Cell Viability - LYMP2-006 (AID 978); conditions: LYMP2-006 lymphoblastoid cell viability, qHTS; series mostly up to 92.2 µM; further: nearly all actives have a fitted effect of over 60% in size
Summary of the method: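 Human lymphoblastoid cells (LYMP2-006), 2500/well in complete medium, were treated with compound for 24 hr at 37 C. Cellular ATP was read by CellTiter-Glo luminescence after 30 min, and AC50 values came from Hill-equation fits of concentration-response data.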

[12] = Cell Viability - LYMP2-007 (AID 979); conditions: LYMP2-007 lymphoblastoid cell viability; series mostly up to 92.2 µM;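 further: cells exposed to compound for 24 h before reading; nearly all actives have a fitted effect of over 60% in size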
Summary of the method: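 Human lymphoblastoid cells (2500/well) were plated in complete medium, incubated 5 hr at 37 C, then exposed to compounds for 24 hr at 37 C. Intracellular ATP was read by CellTiter-Glo luminescence after 30 min at room temperature; AC50 from Hill fits.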

[13] = Cell Viability - LYMP2-008 (AID 980); conditions: LYMP2-008 lymphoblastoid cell viability, qHTS; series mostly up to 92.2 µM; further: nearly all actives have a fitted effect of over 60% in size
Summary of the method: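 Human lymphoblastoid cells (2500/well) were plated, held 5 hr at 37 C, then exposed to compounds for 24 hr at 37 C in complete medium. Intracellular ATP was read by CellTiter-Glo luminescence; AC50 from Hill-fitted concentration-response.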

[14] = Cell Viability - LYMP2-010 (AID 981); conditions: LYMP2-010 lymphoblastoid cell viability, qHTS; series mostly up to 92.2 µM; further: nearly all actives have a fitted effect of over 55% in size
Summary of the method: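 Human lymphoblastoid LYMP2-010 cells (2500/well) were preincubated 5 hr at 37 C, then exposed to compounds for 24 hr at 37 C in complete medium. Intracellular ATP was measured by CellTiter-Glo luminescence after 30 min at room temperature; AC50 from Hill-fitted concentration-response.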

[15] = Cell Viability - LYMP2-014 (AID 983); conditions: LYMP2-014 lymphoblastoid cells, viability qHTS; series mostly up to 92.2 µM; further: nearly all actives have a fitted effect of over 50% in size
Summary of the method: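 Human lymphoblastoid cells (2500/well) were pre-incubated 5 hr at 37 C, then exposed to compounds in complete medium for 24 hr at 37 C. Intracellular ATP was read by CellTiter-Glo luminescence after 30 min at room temperature; AC50 from Hill fits.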

[16] = Cell Viability - LYMP2-016 (AID 984); conditions: LYMP2-016 lymphoblastoid cell viability, qHTS; series mostly up to 92.2 µM; further: nearly all actives have a fitted effect of over 55% in size
Summary of the method: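 Human lymphoblastoid LYMP2-016 cells, 2500 per well, treated with compounds for 24 h at 37 C. Viability read as intracellular ATP by CellTiter-Glo luminescence after 30 min at room temperature; AC50 from Hill fits of concentration-response.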

[17] = Cell Viability - LYMP2-018 (AID 985); conditions: LYMP2-018 lymphoblastoid cells, viability (qHTS); series mostly up to 92.2 µM;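 further: compound exposure lasted 24 hr at 37 °C; nearly all actives have a fitted effect of over 50% in size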
Summary of the method: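 Human lymphoblastoid cells (2500/well) were pre-incubated 5 hr at 37 C, then exposed to compounds for 24 hr at 37 C in complete medium. Viability was read as intracellular ATP by CellTiter-Glo luminescence; AC50 values came from Hill-equation fits.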

[18] = Cell Viability - LYMP2-020 (AID 986); conditions: series mostly up to 92.2 µM; further: nearly all actives have a fitted effect of over 55% in size
Summary of the method: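 Human lymphoblastoid cells, 2500/well, were pre-incubated 5 hr at 37 C, then exposed to compounds for 24 hr at 37 C in complete medium. Intracellular ATP was read by CellTiter-Glo luminescence, and AC50 was derived by Hill fitting of concentration-response data.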

[19] = Cell Viability - LYMP2-022 (AID 987); conditions: LYMP2-022 lymphoblastoid cell viability; series mostly up to 92.2 µM; further: nearly all actives have a fitted effect of over 55% in size
Summary of the method: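 Human lymphoblastoid cells, 2500/well, preincubated 5 hr at 37 C, then exposed to compounds over a concentration range for 24 hr at 37 C in complete medium. Viability read as intracellular ATP by CellTiter-Glo luminescence after 30 min at room temperature; AC50 from Hill fits.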

[20] = Cell Viability - LYMP2-012 (AID 982); conditions: LYMP2-012 lymphoblastoid cell viability qHTS; series mostly up to 92.2 µM

Measured: Potency

C[C@]12CCC(=O)C=C1CC[C@@H]1[C@@H]2CC[C@@]2(C)[C@H]1CC[C@]2(C)O
not listed: [20]
inactive: all other assays above

CN1C[C@H](C(=O)N[C@]2(C)O[C@@]3(O)[C@@H]4CCCN4C(=O)[C@H](Cc4ccccc4)N3C2=O)C=C2c3cccc4[nH]cc(c34)C[C@H]21
not listed: [4] | [6] | [14] | [16] | [19] | [20]
inactive: all other assays above

NCCc1ccc(O)cc1
inactive: all assays above

Clc1ccc(C(c2ccc(Cl)cc2)C(Cl)(Cl)Cl)cc1
inactive: all assays above

CCC(C)(C)c1ccc(O)cc1
inactive: all assays above

Nc1ccccc1
not listed: [10]
inactive: all other assays above

Nc1ccccc1C(=O)O
inactive: all assays above

Oc1ccc(Cl)cc1
inactive: all assays above

CC(C)NC(C)C
inactive: all assays above
